Experimental data taken from the supplement of paper PMC3334620.
Over roughly 33,000 sequences, “E-score (-0.5 to 0.5)” has its median near -0.01; the highest 2% begin near 0.26. This is one part of a sample in which the highest values are shown more often than they occur.

Target: Ste12 (UniProt P13574)
Assay: PBM E-score (8-mer binding enrichment) (E-score (-0.5 to 0.5)); higher = stronger / more preferred TF binding
Conditions: protein concentration: 200 nM; construct: GST-DNA-binding domain
Summary of the method: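 E-scores (a modified Wilcoxon-Mann-Whitney statistic) were assigned by the Universal PBM Analysis Suite to every ungapped eight-base word pooled with its reverse complement. The input came from universal all-10-mer Agilent arrays made double-stranded by primer extension and probed with GST-tagged yeast transcription factors at about 100-200 nM. Fluorescent anti-GST detected bound protein, and masliner normalised the scans.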

Sequence of UniProt P13574 (P13574 whole entry): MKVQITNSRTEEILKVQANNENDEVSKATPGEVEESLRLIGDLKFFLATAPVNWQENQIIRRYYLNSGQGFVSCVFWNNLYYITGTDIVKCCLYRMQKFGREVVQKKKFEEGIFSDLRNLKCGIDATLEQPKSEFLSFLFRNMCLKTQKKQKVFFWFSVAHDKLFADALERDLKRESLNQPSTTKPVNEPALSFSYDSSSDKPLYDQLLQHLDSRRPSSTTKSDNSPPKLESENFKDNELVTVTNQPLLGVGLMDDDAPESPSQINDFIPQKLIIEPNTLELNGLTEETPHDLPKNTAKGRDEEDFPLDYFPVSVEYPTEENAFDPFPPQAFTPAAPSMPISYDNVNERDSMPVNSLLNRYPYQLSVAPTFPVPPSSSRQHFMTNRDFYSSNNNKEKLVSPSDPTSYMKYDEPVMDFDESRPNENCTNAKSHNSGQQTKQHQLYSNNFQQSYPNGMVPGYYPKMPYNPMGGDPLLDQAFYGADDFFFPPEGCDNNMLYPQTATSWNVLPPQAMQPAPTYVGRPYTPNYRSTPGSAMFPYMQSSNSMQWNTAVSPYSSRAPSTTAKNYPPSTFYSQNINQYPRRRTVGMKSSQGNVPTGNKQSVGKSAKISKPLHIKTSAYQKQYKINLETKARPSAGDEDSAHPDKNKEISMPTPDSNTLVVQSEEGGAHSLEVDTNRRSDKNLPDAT

In order of rising “PBM E-score” value:
1. CCCCTAGG  -0.254
2. GCCTGGGA  -0.23
3. ACGCTAGA  -0.209
4. AAGGTTCG  -0.185
5. AGCCTCGC  -0.155
6. AAGACATG  -0.137
7. CCTCTAGA  -0.134
8. ATAGACTC  -0.133
9. ATCAGGGG  -0.128
10. GAGTATCC  -0.127
11. GGTCCATA  -0.111
12. CCAGCAGG  -0.107
13. ACGGCATG  -0.107
14. AGTGATGC  -0.099
15. ATGATGGG  -0.0865
16. GAGCTGGC  -0.0837
17. GCCCGATA  -0.0773
18. GATGGTTA  -0.0584
19. ATTTAGGA  -0.039
20. TACCTGGA  -0.0387
21. CAACAGCC  -0.0347
22. TCAGACGA  -0.0271
23. AGGTAGAG  -0.0159
24. AAGTGCAA  -0.0141
25. AGTATATC  -0.0122
26. ACATAGGA  -0.0111
27. CCGGTTTA  -0.00824
28. AGGGTTTA  0.00108
29. AAGCAATA  0.0028
30. GGGGTTTA  0.00666
31. CGCTGGCA  0.00792
32. CCGAAAAC  0.0124
33. CAGCTTAC  0.0225
34. CTCGCAGC  0.0324
35. ACGAAAGG  0.0336
36. GAGGTAAC  0.0397
37. CGGGTTAC  0.0422
38. AAAAGTTC  0.0553
39. CAGGTTTA  0.0837
40. ATTCGCGA  0.0844
41. CATATATC  0.0851
42. ATGGTTTG  0.0887
43. ACAGAATA  0.0915
44. CTGTTGGA  0.0959
45. AGGGTTTC  0.114
46. CAAAGTAA  0.125
47. ACGAAACT  0.127
48. GCGAAACA  0.134
49. CCGAAACC  0.142
50. AGTATATG  0.143
51. AATATATG  0.143
52. AAAATATC  0.147
53. AAGGTTTC  0.148
54. CCGAAACG  0.152
55. CAGAAACA  0.156
56. ACGAAAAG  0.16
57. AAGAAACT  0.172
58. TCACCAAA  0.177
59. TCCCGCAA  0.18
60. CATATATG  0.18
61. ACGGTTTC  0.2
62. AATATATA  0.22
63. CCGAAAAG  0.235
64. ATTTTTGC  0.236
65. TCGAAAAA  0.238
66. AAAATATG  0.241
67. ACGAAACC  0.242
68. CTGGTTTC  0.244
69. CAGGTAAA  0.248
70. TATCGAAA  0.258
71. AAAATATT  0.266
72. CCGAAAAA  0.269
73. ATGGTTTC  0.28
74. CATATATA  0.283
75. AAGAAACA  0.285
76. AGTATATA  0.295
77. CCGGTTTC  0.298
78. CGGGTTTA  0.304
79. ACGAAACG  0.31
80. CGGGTTTC  0.323
81. AATATATT  0.326
82. ACGAAACA  0.327
83. GAGGTAAA  0.334
84. CAGGTTTC  0.361
85. CCGAAACA  0.376
86. TCGAAACA  0.395
